Rows were chosen to be rich in hits. Some 4% of all compounds tested hit in one or more screens of this group.
Beta cell apopt: blocks beta cell apoptosis; INS-1E cytokine-induced death, ATP luminescence, 48 h; percent of positive-control rescue, neutral wells zero; protection from apoptosis, % (no concentration beside the values); hit rate 0.8% among 300,000;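 active = Every replicate reaches about 75%, or at least half do and their mean reaches it too, limit read from the data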;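 note: 0% = cytokine-treated negative control wells and 100% = positive control rescue; higher means more ATP so stronger rescue from cytokine killing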
Mdm2-MdmX inh: inhibitors of human Mdm2/MdmX interaction; O15151+Q00987; SaOS-2 split-luciferase Mdm2/MdmX complementation, luminescence; inhibition, % at 8 µM; hit rate 3% among 330,000; AID 485346;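 active = inhibition of at least 50% at 8 µM in the primary screen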
Target sequence (O15151 whole entry, looked up): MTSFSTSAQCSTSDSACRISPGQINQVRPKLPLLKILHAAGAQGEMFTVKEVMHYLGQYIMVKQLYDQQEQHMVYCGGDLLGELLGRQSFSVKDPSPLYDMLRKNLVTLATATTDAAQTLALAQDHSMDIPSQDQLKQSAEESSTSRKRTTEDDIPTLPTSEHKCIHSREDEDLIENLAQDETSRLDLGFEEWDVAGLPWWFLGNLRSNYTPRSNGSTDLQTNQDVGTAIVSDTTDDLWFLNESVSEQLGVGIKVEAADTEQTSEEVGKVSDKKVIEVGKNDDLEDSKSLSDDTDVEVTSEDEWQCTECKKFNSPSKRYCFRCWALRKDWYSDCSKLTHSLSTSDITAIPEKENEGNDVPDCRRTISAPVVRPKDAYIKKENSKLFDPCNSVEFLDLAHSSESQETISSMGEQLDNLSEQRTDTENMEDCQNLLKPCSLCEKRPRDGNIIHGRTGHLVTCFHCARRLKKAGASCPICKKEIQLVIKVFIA
Target sequence (Q00987 whole entry, looked up): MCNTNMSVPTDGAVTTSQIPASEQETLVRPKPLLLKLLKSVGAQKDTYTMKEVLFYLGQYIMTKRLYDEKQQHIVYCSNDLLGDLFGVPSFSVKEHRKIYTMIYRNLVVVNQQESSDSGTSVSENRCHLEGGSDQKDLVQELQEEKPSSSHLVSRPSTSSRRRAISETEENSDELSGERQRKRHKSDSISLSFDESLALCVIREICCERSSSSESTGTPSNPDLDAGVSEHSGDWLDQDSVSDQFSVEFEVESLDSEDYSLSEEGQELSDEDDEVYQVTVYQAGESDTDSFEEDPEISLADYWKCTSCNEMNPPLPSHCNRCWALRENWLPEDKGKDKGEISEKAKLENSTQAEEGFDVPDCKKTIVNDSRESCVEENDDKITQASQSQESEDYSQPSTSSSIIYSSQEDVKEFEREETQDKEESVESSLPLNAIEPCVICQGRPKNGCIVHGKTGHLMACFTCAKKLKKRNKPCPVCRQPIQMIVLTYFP
Jurkat NFkB inh: inhibitors of the PMA/ionomycin-induced NF-kB reporter in Jurkat cells. PMA/ionomycin-induced NF-kB luciferase reporter, luminescence. inhibition, % at 4 µM. hit rate 0.53% among 330,000. AID 435003; in the data active = inhibition above about 50%
697 NFkB inh: inhibitors of the PMA/ionomycin-induced NF-kB reporter in 697 B cells; 697 B-cell NF-kB luciferase reporter, 16 h; inhibition, % at 4 µM; hit rate 0.33% among 330,000; AID 435022; in the data active = inhibition above about 35%
Gli-Sufu block: blocks Gli-Sufu signaling in a luciferase reporter; AID 588413; Sufu-KO-LIGHT fibroblasts, Gli luciferase reporter luminescence; inhibition, % at 5 µM; hit rate 0.74% among 340,000;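 active = inhibition above about 55%, limit read from the data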;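 note: 0% = DMSO-treated cells and 100% = wells with medium but no cells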
Jurkat NFkB conf: inhibitors of the PMA/ionomycin-induced NF-kB reporter in Jurkat cells, retest; shares compounds with Jurkat NFkB inh; hit rate 27% among 2,700; AID 435020; inhibition, % at 4 µM; Jurkat NF-kB luciferase, 16 h;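 active = inhibition reaching about 45% at 4 µM in either replicate, limit read from the data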;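 note: plate controls were PMA/ionomycin stimulated DMSO wells for no effect and unstimulated DMSO wells for full effect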
Starred values were filed as active, the others as inactive; i = inactive; . = no result shown.

SMILES | Beta cell apopt | Mdm2-MdmX inh | Jurkat NFkB inh | 697 NFkB inh | Gli-Sufu block | Jurkat NFkB conf
CC(C)Oc1ccc(CNC(=O)Cn2c(=O)c3cccn3c3cccnc32)cc1 | 0 | 24 | -6 | 13 | 1 | .
Cc1cc(C)c2sc(NC(=O)C3=COCCO3)nc2c1 | 0 | -150 | -170 | -163 | -106 | 10
CC1=Nc2cc(C(=O)NCc3ccco3)ccc2Sc2ccc(C)cc21 | 14 | 49 | 51* | 7 | 30 | 18
CN1/C(=C/C=C(/C#N)C(N)=O)C(C)(C)c2ccccc21 | 9 | 41 | 61* | -86 | 7 | 10
CCc1c(C)c2c(C)nn(-c3ccccc3)c2oc1=O | 2 | 15 | 9 | 10 | -5 | .
CCOC(=O)C1CCCN(C(=O)c2cc(Nc3ccc(OC)cc3)nc3ccccc23)C1 (configuration not stated) | 2 | 44 | 4 | 16 | 12 | .
Cc1nc2ccc(NC(=O)c3ccc(Cl)s3)cc2s1 | -2 | -105 | -174 | -191 | -80 | -79
N#Cc1cccc(S(=O)(=O)NCC(=O)OCC(=O)c2ccc[nH]2)c1 | -1 | 2 | 12 | 3 | -4 | .
COc1ccc2nc(/N=C(\N)NC(=O)C(C)(C)C)nc(C)c2c1 | -1 | -2 | -46 | -53 | -44 | .
CC1CCCCC12NC(=O)N(CC(=O)OCc1ccc(Br)cc1)C2=O (configuration not stated) | -4 | -20 | -7 | -9 | 8 | .
CC(C)C[C@@H](CO)NS(=O)(=O)c1cc(Cl)ccc1F | . | . | . | . | 13 | .
CC(Oc1ccccc1Cl)C(=O)Nc1ccccc1C(=O)N1CCOCC1 (configuration not stated) | -3 | 24 | -1 | 1 | 2 | .
Cc1nc2ccccc2c(=O)n1/N=C/c1c(O)ccc2ccccc12 | 85* | 31 | 0 | 20 | 7 | .
COc1ccc(NC(=O)CCn2c(=S)[nH]c3ccccc3c2=O)cc1OC | 5 | 6 | 3 | 12 | -5 | .
CCN(CC)CCN(C(=O)C1=COCCO1)c1nc2c(OC)ccc(OC)c2s1 | 5 | 0 | 10 | -5 | 10 | .
O=C(O)/C=C/C(=O)NC1CCC(CC2CCC(NC(=O)/C=C/C(=O)O)CC2)CC1 (configuration not stated) | -10 | -1 | -34 | 1 | -1 | .
CN(C(=O)CSc1nnnn1-c1ccccc1)C1CCS(=O)(=O)C1 (configuration not stated) | -2 | -14 | 15 | 22 | 6 | .
Cc1ccc(C(=O)Nc2nc3ccccc3s2)s1 | 11 | -137 | -211 | -156 | -97 | -109
Cc1nc([N+](=O)[O-])cn1-c1nc2ccccn2c1[N+](=O)[O-] | -5 | -25 | 17 | -11 | 44 | .
C=CCN=c1scc(-c2ccc(F)cc2)n1/N=C/c1ccccn1 | 20 | -6 | -50 | -202 | -2 | .
CCOC(=O)c1c(NC(=O)Nc2ccccc2)sc(C)c1C | 11 | 11 | -10 | 1 | 10 | .
Cc1ccc(C(=O)Nc2nc3c(s2)CCCC3)o1 | 25 | -108 | -155 | -197 | -103 | -87
CN1CCSc2ccc(C(=O)Nc3cccc(F)c3)cc21 | -3 | -211 | -153 | -1 | -49 | -15
CCCCn1c2c(c(=N)c3c1CCC3)CCC2 | 48 | 43 | 58* | -1 | 8 | 48*
CCN1C[C@@H]2[C@@H]3C(=O)N(Cc4ccccc4)C(=O)[C@@H]3[C@](CC)(C1=O)N2C(=O)c1ccc(C(C)(C)C)cc1 | . | . | . | . | 4 | .
SMILES | Beta cell apopt | Mdm2-MdmX inh | Jurkat NFkB inh | 697 NFkB inh | Gli-Sufu block | Jurkat NFkB conf
CCOc1ccc(CCNC(=O)c2cccc(S(=O)(=O)N3CCN(C(C)=O)CC3)c2)cc1OCC | . | 13 | 2 | -6 | 10 | .
O=C(NNc1c2ccccc2nc2ccccc12)c1ccc(O)cc1 | 47 | 28 | -7 | -9 | 28 | .
Cc1nc2ccc(S(=O)(=O)N(C)CC(=O)NCc3ccc(N(C)C)cc3)cc2s1 | 4 | -5 | 16 | 4 | -6 | .
COC(=O)C1CC2=C(CCC2=O)N(c2ccccc2)C1=O (configuration not stated) | . | . | . | . | -3 | .
CCCOc1ccc(C(=O)CCC(=O)NNC(=O)c2cccs2)cc1 | 3 | -9 | -7 | 14 | 3 | .
CCOc1cc(N2CCOCC2)c(OCC)cc1NC(=O)c1cc(S(=O)(=O)N2CCOCC2)ccc1F | 8 | 43 | 62* | -4 | 2 | 23
CC(=O)Nc1nonc1-c1nc2ccccc2n1C | 1 | 9 | -6 | 10 | 1 | .
Cc1csc(N2CCCC2c2nc3cc(Cl)c(N4CCCCC4)cc3n2CCCO)n1 (configuration not stated) | -1 | 27 | 6 | 8 | 7 | .
COC(=O)c1ccc(-c2ccc(Cl)cc2)nc1C | 0 | -223 | -172 | -181 | -102 | -95
COc1cc(C(=O)N/N=C/c2cc([N+](=O)[O-])cs2)cc(OC)c1OC | 27 | 34 | 67* | -17 | 21 | 42
O=C(Nc1ccc(Cl)cc1)Nc1ccc2c(c1)OCO2 | -8 | -72 | -151 | -99 | -87 | -32
CC(C)CCOc1cccc(OCC(=O)O)c1 | . | -7 | 6 | 11 | 5 | .
O=S(=O)(N(Cc1ccccc1)[C@H](CO)Cc1ccccc1)N(Cc1ccccc1)[C@H](CO)Cc1ccccc1 | 0 | 36 | 3 | -22 | 6 | .
CCC(C(=O)NCCCN1CCCC1=O)n1c2ccccc2c2nc(=O)cc(C)n21 (configuration not stated) | -2 | -4 | 2 | 18 | 8 | .
COc1ccc(OCCC(=O)OCC(=O)c2ccc[nH]2)cc1 | -2 | -19 | 8 | -9 | 0 | .
Cc1ccc2nc(NC(=O)c3ccc(Cl)s3)sc2c1 | . | -155 | -162 | -215 | -108 | -140
COc1ccc(Nc2cc3n(c(=O)n2)CCc2cc(OC)c(OC)cc2-3)cc1 | 19 | 24 | -8 | 19 | 8 | .
COc1cc(NC(=O)N2CCNC2=O)cc(C(=O)Nc2cccc(C(F)(F)F)c2)c1 | 14 | 38 | 67* | -8 | 32 | 51*
COc1ccc(NC(=S)NNC(=O)c2ccccc2OC(F)F)cc1 | -7 | 42 | 53* | -41 | 4 | 27
CN(C)S(=O)(=O)c1ccc(Nc2nc(C3CC3)nc3c2nnn3Cc2ccccc2Cl)cc1 | 88* | 19 | 57* | -16 | 45 | 65*
Cc1ccc(NC(=O)c2ccc(C)cc2)cc1 | -5 | -136 | -156 | -191 | -114 | -78
CCS(=O)(=O)c1nc(S(=O)(=O)c2ccc(C)cc2)c(N2CCN(CCO)CC2)s1 | -7 | -3 | 5 | -14 | 5 | .
O=c1[nH]c(Sc2ccc([N+](=O)[O-])cc2[N+](=O)[O-])nc2ccccc12 | 7 | -36 | -8 | -11 | 12 | .
C[C@]12CC(O)C3C(CCC4=CC(=O)CC[C@@]43C)C1CCC2c1csc(-c2ccccc2)n1 (some centres not stated) | 36 | 19 | 13 | -54 | 2 | .
COCCSc1nnc(NC(=O)C2CC(=O)N(CCc3ccc(F)cc3)C2)s1 (configuration not stated) | -4 | -12 | 7 | 7 | -24 | .
Cc1ccc(-c2c3c(nc4sc(C(N)=O)c(N)c24)CCCC3)o1 | -4 | 28 | -9 | -11 | -7 | .
Cc1cccc(NC(=O)c2cc3ccccc3oc2=O)c1 | -6 | -96 | -154 | -138 | -77 | -97

Screening results deposited in PubChem by several laboratories.
